Data: PubChem BioAssay AID651828 (ICCB-Longwood Screening Facility, Harvard Medical School, 2012)
About 25 (0.1%) of roughly 20,000 compounds were called active. Cut-off read from the data, not from the text of the source: active = % bound below about 75%; inactive = the rest. This excerpt belongs to a sample that is enriched for actives.

These compounds were tested against Nucleoprotein (Rift valley fever virus (strain ZH-548 M12)) (UniProt P21700) (assay: inhibitors of RVFV nucleoprotein–RNA binding, primary screen, biochemical, fluorescence polarization (AID 651828)). Conditions: RVFV N-RNA binding, stronger effect = lower value, concentration not given here.
Nucleoprotein (Rift valley fever virus (strain ZH-548 M12)), sequence (P21700 whole entry, looked up): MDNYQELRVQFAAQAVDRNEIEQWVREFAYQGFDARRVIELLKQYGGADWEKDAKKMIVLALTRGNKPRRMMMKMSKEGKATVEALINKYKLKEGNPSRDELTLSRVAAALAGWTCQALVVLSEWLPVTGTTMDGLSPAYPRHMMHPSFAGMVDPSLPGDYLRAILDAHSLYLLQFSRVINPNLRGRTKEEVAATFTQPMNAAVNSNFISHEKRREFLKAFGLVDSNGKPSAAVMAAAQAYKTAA
`CCc1c(O)nc(SCc2ccccc2)n(C2CCCCC2)c1=O` was tested, and the % bound was 92.2% (inactive). With `Cc1cc(NN)nc(-c2ccccc2O)n1` the % bound was 91.2% (inactive). For `CC(C)n1c(-c2ccncc2)n[nH]c1=S`, the % bound was 98.6% (inactive). In the case of `CCC(C)NC(=S)NC1CCCCC1` (centres undefined), the % bound is reported as 112% (inactive). With `COc1ccccc1C(c1c(C)[nH][nH]c1=O)C(C#N)C#N` (centres undefined) the % bound was 95.8% (inactive). For `Cn1c(=O)c2cc3c(=O)n(C)c(=O)c3cc2c1=O`, the % bound was 101% (inactive). For `CS(=O)(=O)c1ccccc1C(=O)Nc1ccc2sccc2c1`, the % bound was 96% (inactive). With `COc1ccc(CCC(=O)NCC#N)cc1` the % bound was 86.2% (inactive). `CS(=O)(=O)Cc1ccccc1` was tested, and the % bound was 97.7% (inactive). In the case of `O=C(CC1SC(=NC2CC3C=CC2C3)NC1=O)Nc1ccc(Cl)cc1` (centres undefined), the % bound is reported as 89.9% (inactive). In the case of `CCc1ccc(NC(=O)C(CC)CC)cc1`, the % bound is reported as 97.6% (inactive). With `C=CCc1ccc(OCC(=O)ONN)c(OC)c1` the % bound was 104% (inactive). For `N#CCCSc1nccn1Cc1ccccc1`, the % bound was 106% (inactive). For `O=C(c1cccs1)c1coc2c1cc(O)c1ccccc12`, the % bound was 94.6% (inactive). For `CS(=O)(=O)NCCS(=O)(=O)N1CCN(c2ccccc2)CC1`, the % bound was 97.1% (inactive). For `O=c1[nH]c(NCCCN2CCOCC2)nnc1-c1ccccc1`, the % bound was 93.9% (inactive). For `COc1c(C(=O)O/N=C(\N)c2cccs2)csc1Cl`, the % bound was 95.1% (inactive). `O=C(O)c1cc(N=Cc2ccccc2)ccc1O` was tested, and the % bound was 108% (inactive). In the case of `CCCC(=O)N1CCN(c2ccc(NC(=O)c3cccc(C)c3OC)cc2Cl)CC1`, the % bound is reported as 92.1% (inactive). With `CS(=O)(=O)N1CCN(C(=O)CSc2ccccc2)CC1` the % bound was 80.6% (inactive). With `CSc1n[nH]c(N)c1-c1ccccn1` the % bound was 93.7% (inactive). `CCC(=O)N=c1sc2cc(Br)ccc2n1CCOC` was tested, and the % bound was 101% (inactive). With `Cc1onc(-c2ccccc2Cl)c1C(=O)N(Cc1nc(-c2ccccc2)no1)C(C)C` the % bound was 89% (inactive). With `CCOC(=O)Nc1sccc1C(N)=O` the % bound was 96.8% (inactive). For `O=C(CSc1ccc(-c2ccccc2)nn1)NCC1CCCO1` (centres undefined), the % bound was 91.3% (inactive). With `Cc1c(Cl)cccc1NC(=O)CCn1cnc2ccccc2c1=O` the % bound was 81.8% (inactive). With `CN(C)c1ccc(/C=C2\SC(=Nc3ccccc3)N(CCO)C2=O)cc1` the % bound was 92.8% (inactive). With `C[C@H](N[C@@H](CCc1ccccc1)C(=O)O)C(=O)N1Cc2ccccc2C[C@H]1C(=O)O` the % bound was 100% (inactive). With `COc1ccc(NC(=O)COc2cccc3c2CCN(C)C3=O)cc1` the % bound was 90.3% (inactive). With `CC12CN3CC(C)(CN(C1)C31C(=O)Nc3ccccc31)C2O` (centres undefined) the % bound was 103% (inactive). With `O=C(CS(=O)(=O)c1ccccc1)Nc1ccccc1O` the % bound was 95.9% (inactive). With `S=C(c1ccccn1)N1CCN(C(=S)c2ccccn2)CC1` the % bound was 96.1% (inactive). In the case of `CCCCN=Cc1c(O)n(-c2ccc(Cl)cc2)c(=O)[nH]c1=O`, the % bound is reported as 85.2% (inactive). For `Cc1[nH]cc(Br)c(=O)c1OCC(=O)O`, the % bound was 95.2% (inactive). For `O=C(Nc1ccccc1)C1CCCN(S(=O)(=O)c2ccccc2)C1` (centres undefined), the % bound was 98.9% (inactive). For `CCNC(=O)N1c2ccccc2Sc2ccccc21`, the % bound was 93.8% (inactive). For `CC(C)CCn1c(CO)cnc1S(=O)(=O)C(C)C`, the % bound was 86.9% (inactive). `CCSc1nc2ccccc2c(=O)n1C` was tested, and the % bound was 96.2% (inactive). With `CC(C)N1C(=O)CNC1=S` the % bound was 98% (inactive). For `O=C(CC12CC3CC(CC(C3)C1)C2)Nc1ccc(N2CCN(C(=O)c3ccco3)CC2)cc1`, the % bound was 89.8% (inactive). In the case of `CC1CCCCN1S(=O)(=O)CCNC(=O)c1ccccc1` (centres undefined), the % bound is reported as 89.1% (inactive). `CCC(=O)Nc1ccc(C(=O)n2nnc3ccccc32)cc1` was tested, and the % bound was 94.2% (inactive). In the case of `CCc1ccc2[nH]c(=O)c(Cc3ccccc3)c(O)c2c1`, the % bound is reported as 98.2% (inactive). With `COc1cc(CN2CCN3CCCC3C2C2CCCCC2)cc(OC)c1` (centres undefined) the % bound was 107% (inactive). `N#Cc1c(NC(=S)NC(=O)c2ccco2)sc2c1CCCC2` was tested, and the % bound was 97.3% (inactive). In the case of `CCN1CCN(C(c2cccnc2)c2c(NC(C)=O)sc3c2CCCC3)CC1` (centres undefined), the % bound is reported as 109% (inactive). In the case of `COC(=O)c1ccc(COc2ccc3c(oc(=O)c4cc(OC)ccc43)c2C)o1`, the % bound is reported as 87.4% (inactive). `O=C(c1ccc(Br)o1)n1cnc2ccccc21` was tested, and the % bound was 104% (inactive). With `CC(C)Sc1nnc(NC(=O)C(C)(C)C)s1` the % bound was 96.3% (inactive). `CC(C)NS(=O)(=O)c1ccc(NC(=O)C2CCCCC2)cc1` was tested, and the % bound was 98% (inactive). With `CCCCOc1ccc(C(C)(C#N)CC#N)cc1` (centres undefined) the % bound was 102% (inactive). For `O=C(CN1CCSCC1)N/N=C/c1ccc(Br)cc1`, the % bound was 101% (inactive). In the case of `Nc1cc(-c2ccccc2)[nH]n1`, the % bound is reported as 94.5% (inactive). In the case of `CCSc1nc(=O)[nH]c2c1CCC2`, the % bound is reported as 92.2% (inactive). `Cc1cc(C(=O)Nc2ccc(C(=O)N3CCOCC3)cc2)cs1` was tested, and the % bound was 88.4% (inactive). With `Cc1[nH]c2ccccc2c1SCC(=O)Nc1nccs1` the % bound was 108% (inactive). With `O=C1c2ccccc2C(=O)N1CCc1nn[nH]n1` the % bound was 93.6% (inactive). With `O=C(NCCc1ccccc1)Nc1ccccc1` the % bound was 108% (inactive). In the case of `CN1CCN(C(=O)c2ccccc2NC(=O)c2ccc(Cl)cc2)CC1`, the % bound is reported as 100% (inactive). With `COc1ccc(OCC(=O)Nc2ccc(CN3CCOCC3)cc2)cc1` the % bound was 87.6% (inactive). `C/C(=N/NC(=O)c1ccoc1C)c1ccc(NC(=O)c2ccco2)cc1` was tested, and the % bound was 91.1% (inactive). With `Cc1ccc(S(=O)(=O)NCc2csc(C)n2)c(C)c1` the % bound was 105% (inactive). `CN(C)NS(=O)(=O)C1CCS(=O)(=O)C1` (centres undefined) was tested, and the % bound was 93% (inactive). For `O=C(Nc1ccccn1)c1cc2c(s1)CCCC2`, the % bound was 94.3% (inactive). In the case of `COCC(C)N=CC1=C(O)CC(C)(C)CC1=O` (centres undefined), the % bound is reported as 94.3% (inactive). `CCOC(=O)c1ccc(CC(=O)c2cc(CC)c(O)cc2O)o1` was tested, and the % bound was 105% (inactive). `Cc1nnsc1C(=O)Nc1ccc(C(N)=O)cc1` was tested, and the % bound was 96.7% (inactive). With `O=S(=O)(c1ccccc1)c1ccc(I)cc1` the % bound was 96.7% (inactive). With `N#Cc1cccc2c1-c1ccccc1C2` the % bound was 96% (inactive).
